MARV entry inh: qHTS for inhibitors of binding or entry into cells for Marburg Virus. Marburg virus pseudotyped entry inhibition, cell reporter. Potency, µM (highest dose often 37.8 µM), for inactives: at the top dose activity change, negative = inhibition, hits mostly inhibitors. 300,000 compounds, 1.8% hits; calls by dose curve; tested in HEK293 cells; further: potency means the concentration at half of the fitted maximal effect; on the % scale 0 is the no-effect control and ±100 the full control effect
VACV mCherry inh: qHTS for Stage-Specific Inhibitors of Vaccinia Orthopoxvirus: mCherry Reporter Primary qHTS. Potency, µM (doses to about 36.5 µM), inactives show at the highest dose activity change, negative = inhibition, usual class: inhibitors. 310,000 compounds, 0.63% hits. Vaccinia virus mCherry reporter infection, fluorescence. AID 720579, 2013; calls by dose curve; tested in A549 cells; further: potency means the concentration at half of the fitted maximal effect; on the % scale 0 is the no-effect control and ±100 the full control effect; nearly all actives have a fitted effect of over 35% in size
LASV entry inh: qHTS for Inhibitors of binding or entry into cells for Lassa Virus | 300,000 compounds, 1.2% hits | Lassa virus pseudotype entry inhibition, cell reporter | Potency, µM (series often up to 37.9 µM), for inactives: top-dose activity change, negative = inhibition, hits mostly inhibitors; calls by dose curve; tested in HEK293 cells; further: potency means the concentration at half of the fitted maximal effect; on the % scale 0 is the no-effect control and ±100 the full control effect; nearly all actives have a fitted effect of over 50% in size
Cycloheximide cs: Cycloheximide Counterscreen for Small Molecule Inhibitors of Shiga Toxin; cell reporter, cycloheximide protein synthesis inhibition counterscreen; max response, %; 300,000 compounds, 12% hits; AID 2314, 2010; in the data active means max response mostly above about 13%, no sharp cut-off; inactive means mostly below about 14%; further: read at 38.3 µM for the half of the compounds with a filed dose; 0% is about no effect
VACV Venus inh: qHTS for Stage-Specific Inhibitors of Vaccinia Orthopoxvirus: Venus Reporter Primary qHTS; Vaccinia virus Venus reporter expression, fluorescence; 330,000 compounds, 0.46% hits; Potency, µM (top dose mostly 36.5 µM), inactives show at the top dose activity change, negative = inhibition, hits mostly inhibitors; calls by dose curve; tested in A549 cells; further: potency means the concentration at half of the fitted maximal effect; on the % scale 0 is the no-effect control and ±100 the full control effect; nearly all actives have a fitted effect of over 30% in size
Shiga inhibitor: A qHTS for Small Molecule Inhibitors of Shiga Toxin; inhibition, % at 38.7 µM; Vero cells, Shiga toxin protein synthesis inhibition reporter; 290,000 compounds, 9.2% hits; in the data active means inhibition mostly above about 28%, no sharp cut-off; inactive means mostly below about 43%; further: 0% is about no effect
Active calls of the source: *; i = inactive; ? = inconclusive; . = no result given; [ ] = another dose, or the depositor's remark. This excerpt belongs to a sample that is enriched for hits.

SMILES	MARV entry inh	VACV mCherry inh	LASV entry inh	Cycloheximide cs	VACV Venus inh	Shiga inhibitor
Cc1ccc2c(N)c(C#N)sc2n1	-17%[46.1 µM]	-10%	?	22*	-2%	39
O=C1C=C(N2CCOCC2)C2(CCCCC2)O1	18%	-11%	?	28*	-6%	85
COc1ccc(C(=O)N2c3ccccc3C=CC2C#N)cc1 (stereo not drawn)	-2%	-2%	?	11	2%	-9
O=C(Nc1nnc(SCc2ccc(Cl)cc2)s1)c1cnccn1	?	-14%	-15%	-2	-10%	15
COc1ccccc1OC(C)C(=O)Nc1ccc2c(c1)OCCO2 (stereo not drawn)	11%[46.1 µM]	?	0%[46.1 µM]	19*	-8%	25
O=C(Nc1ccc(F)cc1)C(c1cc2ccccc2o1)N1CCN(c2ccncc2)CC1 (stereo not drawn)	.	4%	.	.	-18%	.
CCCCn1c(SCC(=O)NC2CCCC2)nnc1-c1ccco1	-11%[46.1 µM]	7%	.	-7	2%	-3
[S-]C(=Nc1ccc(Cl)cc1)N[n+]1ccccc1	?	-8%	3%	30*	0%	37*
Cc1cc(C(=O)N/N=C/c2cc(Br)ccc2OC(=O)c2ccccc2)n[nH]1	10µM*	.	?	11	?	4
CCCN1CCC(=O)N(C(CSc2ccc(Br)cc2)CC(C)C)CC1 (stereo not drawn)	.	.	.	36*	.	89*
COc1ccc(-c2onc(C)c2C)cc1S(=O)(=O)NCc1ccc(Br)cc1	.	-30%	?	.	?	.
COc1cccc(C2(CSc3nnc(-c4cc(OC)c(OC)c(OC)c4)o3)OCCO2)c1	-16%	.	11µM*	-4	-16%	-23
CC(C)CCOc1ccc(/C=N/N2C(=O)CSC2=S)cc1	-1%[46.1 µM]	-3%	12%[46.1 µM]	-3	8%	-13
Cc1c(C)n(-c2ccccc2)c2ncnc(NCCN(C)C)c12	.	.	.	-3	.	-16
CCC(C)c1ccc(NC(=S)NC(C)C2CCCO2)cc1 (stereo not drawn)	.	-9%	.	10*	-14%	38*
Cc1cc2c(c(=O)n1Cc1ccccc1)[C@H]1O[C@](CCCCN3C(=O)c4ccccc4C3=O)(Cc3c1ccc1ccccc31)O2	-11%[14.2 µM]	.	.	.	.	.
CCn1c(COc2cccc(OC)c2)nnc1SCC(=O)NC1CCCC1	-21%[46.1 µM]	?	0%	36*	-11%	-9
COc1ccc(CNC(=O)c2ccc(CN3C(=O)C(C)=C(c4ccc(C)cc4)S3(=O)=O)cc2)cc1	.	i	7%[46.1 µM]	.	-15%	.
CC1CCCCN1C(=O)CSc1nnc(-c2cccnc2)o1 (stereo not drawn)	?	i	6%[46.1 µM]	-2	-9%	15
Clc1nc(Nc2ccccc2)nc(Nc2ccccc2)n1	?	-15%	6%	25*	-15%	22
N#Cc1ccc2c(c1)C[C@]1(CCCCN3C(=O)c4ccccc4C3=O)Oc3c(c(=O)oc4ccc(F)cc34)C2O1	.	.	.	-2	.	i
O=C1CC(/C=C/c2cccnc2)=Nc2ccccc2N1	?	?	?	17*	?	30
CC(C)Cn1cc(NC(=O)NCc2ccccc2Cl)c2ccccc2c1=O	.	4%	?	.	1%	.
O=C1CN(S(=O)(=O)c2ccccc2Cl)CCN1	?	i	9%	.	-13%	.
Cn1c(=O)c2sccc2n2c(CCCC(=O)NC3CCCCC3)nnc12	.	-4%	2%[46.1 µM]	.	-5%	.
SMILES	MARV entry inh	VACV mCherry inh	LASV entry inh	Cycloheximide cs	VACV Venus inh	Shiga inhibitor
Cc1c(C(=O)Nc2ccc3c(c2)OCCO3)oc2ccc(Br)cc12	27%	i	?	.	-17%	.
Cc1ccc2c(c1)sc[n+]2Cc1ccccc1	?	.	14%	42*	.	82*
COc1ccc(-n2ncc3c(NC(C)C)ncnc32)cc1	?	.	?	44*	-17%	69
Cc1ccccc1CC(=O)N1CCN(C(=O)c2ccco2)CC1	.	.	.	2	.	-15
C[N+]1(CC(=O)c2ccc3ccccc3c2)CCOCC1	.	14%	.	.	7%	.
CC(C)C(=O)NC(c1ccc(Cl)cc1Cl)c1ccc2cccnc2c1O (stereo not drawn)	.	.	.	15	.	.
COc1ccc(NS(=O)(=O)c2cccc(C(=O)NCC3(N4CCCCC4)CCCCC3)c2)cc1	?	i	19%	.	-15%	.
Cc1cc(NC(=O)c2cc(C(C)C)on2)no1	16%	-18%	1%	48*	-11%	67*
COc1ccc(C=C2c3ccccc3C(=O)c3ccccc32)c(OC)c1	.	.	.	-4	.	-7
O=[N+]([O-])c1ccc(C2CC(c3ccccc3)=Nc3ccccc3S2)cc1 (stereo not drawn)	.	-4%	.	57*	-17%	67*
Cn1c(-c2cc(Cl)ccc2O)nc2c1c(=O)[nH]c(=O)n2Cc1ccccc1	2µM*	-18%	?	9	-22%	2
Cc1csc(NC(=O)C2CCCCN2S(=O)(=O)c2ccccc2)n1 (stereo not drawn)	-16%	-16%	1%	13*	-12%	26
O=C(Cc1ccccc1)Nc1ccc(C(=O)O)cc1	-3%	-3%	-20%[14.3 µM]	6	7%	16
CC1CCN(C(=O)COC(=O)c2cccs2)CC1	13%	-13%	3%	.	-8%	.
COc1ccc(NC(=O)c2ccc3[nH]c(C)c(C)c3c2)cc1	.	.	.	39*	.	48*
COC(=O)Cn1cnc2ccccc2c1=O	-9%[46.1 µM]	.	-6%	4	-11%	-15
COCC(=O)Nc1ccc2c(c1)OCC(=O)N2Cc1ccc(C)cc1	.	.	.	12*	.	22
C/C(=N\O)C1(C)N(O)C(C)(C)C(c2ccco2)=[N+]1[O-] (stereo not drawn)	1%[46.1 µM]	-10%	-13%	-8	10%	-12
O=C1N=C2C=CC(Cl)=CC2C(c2ccccc2)=N1 (stereo not drawn)	9%	.	.	.	.	.
Cc1ccc(C)c(Cn2c(=O)n(C)c(=O)c3sccc32)c1	1%	-8%	9%	-2	-3%	-15
CCN1CCN(C(=O)COCc2cc(-c3ccc4c(c3)OCO4)on2)CC1	-1%[46.1 µM]	-11%	?	22*	-1%	27
CC1CCN(C(=O)/C=C/c2ccc(C(C)(C)C)cc2)CC1	9%	-17%	?	39*	-20%	21*
CC(C)CN1C(=O)C(=O)N(CC(=O)c2ccc[nH]2)C1=O	15%	-11%	3%	.	-13%	.
COCCOC(=O)/C=C1/NC(=O)CS1	9%	i	11%	1	-7%	-13
O=C(CC1N=C2c3ccccc3N=C(SCc3ccccc3Cl)N2C1=O)NCc1cccs1 (stereo not drawn)	.	-17%	-8%[46.1 µM]	.	-10%	.
COc1ccc(C(=O)NCC(=O)N/N=C(C)\C=C\c2ccccc2)cc1OC	.	-6%	.	15	-24%	-6

Screening data deposited in PubChem by National Center for Advancing Translational Sciences (NCATS).
